# FAS TE block: blocks the thioesterase domain of human fatty acid synthase | recombinant FAS-TE, OMFH fluorogenic substrate, fluorescence endpoint | P49327 | inhibition, % at 15 µM | actives 0.67% (n = 360,000);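 active = compounds whose normalised, plate-corrected inhibition of enzyme fluorescence in the single-dose primary screen is 50% or more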;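 also: 0% = DMSO with enzyme and 100% = substrate without enzyme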
# proKLK7 act: activates the human kallikrein-7 zymogen | purified proKLK7, EDANS-DABCYL substrate fluorescence; 100% is mature enzyme control, 0% vehicle | activation, % at 7 µM | P49862 | actives 0.9% (n = 370,000);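 active = activation above the mean of all tested compounds plus 3 SD, computed per campaign excluding outliers beyond control limits, cut at about 13% in these data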
# SMARCA2 act: increases SMARCA2 function in MMTV reporter cells | MG213 cells, MMTV-luciferase reporter, dexamethasone, overnight | activation, % at 9.1 µM | actives 1% (n = 370,000) | AID 652017; in the data active = activation above about 7.8%;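 also: 0% = vehicle wells and 100% = reference activator wells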
# FXN GAA850 act: frataxin GAA850 promoter activation | AID 540364 | actives 0.56% (n = 360,000) | HEK293 lucGAA850 FXN promoter luciferase reporter, 24 h; percent of 10 µM SAHA response | activation, % at 6 µM;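 active = activation above the average of all compounds screened plus 3 SD, cutoff fixed separately per campaign, cut at about 7.5% in these data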;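 also: 0% = DMSO wells and 100% = 10 µM SAHA wells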
# SMARCA2 conf: SMARCA2 activation, confirmation screen. shares compounds with SMARCA2 act. MG213 cells, MMTV-luciferase with dexamethasone, luminescence, overnight; MG213 cells expressing E1A, Rb sequestered; DMSO wells 0%, reference activator 100%. activation, % at 9.1 µM. actives 30% (n = 3,500);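 active = activation above its plate's cutoff, the mean activation of tested wells plus 3 SD, cut at about 7.9% in these data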
# GAL4-VP16 Luc: activates GAL4-VP16 luciferase, flagging SMARCA2 activator hits; shares compounds with SMARCA2 act; HEK293 GAL4-VP16 pG5luc reporter, luciferase luminescence; scaled: DMSO wells 0%, SAHA wells 100%; activation, % at 9.1 µM; actives 41% (n = 3,500);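 active = activation above the solvent-only control well mean plus 3 SD, averaged across control plates, cut at about 5.2% in these data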
# Active calls of the source: *; x = not tested or not shown. Hits are enriched below; roughly 2.9% of the tested compounds scored in any of these assays.
SMILES,FAS TE block,proKLK7 act,SMARCA2 act,FXN GAA850 act,SMARCA2 conf,GAL4-VP16 Luc
Cn1c2ccccc2c2n[nH]c(=S)nc21,-5,0,-1,3,x,x
Cc1csc(NC(=O)CN2C(=O)c3ccccc3C2=O)c1C(N)=O,-6,1,9.1*,2,5,1
CCc1nnc(N/N=C\c2ccc(OC(C)=O)c(OC)c2)n1N,-5,1,8.6*,0,-2,2
COc1ccccc1CCC(=O)Nc1ccc2c(c1)c(=O)n(C)n2Cc1ccc(F)cc1,1,3,-2,-4,x,x
Cc1cc(=O)oc2c3c(cc(OCC(=O)Nc4ccc(CCO)cc4)c12)OC(C)(C)CC3,1,-38,1,0,x,x
CCC(C)(C)C1CCC2(CC1)NC(=O)N(CC(=O)NCCc1c[nH]c3ccccc13)C2=O (centres undefined),0,0,8.1*,-2,3,2
O=C(CSc1ccc(-c2cccs2)nn1)N1CCCCC1,-5,0,0,4,x,x
c1ccc(CSc2ccc(-c3ccc4c(c3)OCO4)nn2)cc1,16,0,11*,4,7.9*,5
CC(=O)NC(=O)c1ccc(-c2ccc(Cl)cc2)o1,-7,0,8.5*,2,7,4
CC1=C(C(=O)OCc2ccccc2)C(/C=C/c2ccccc2)N2C(=O)CCSC2=N1 (centres undefined),19,-2,-1,1,x,x
O=C1Cc2c([nH]c3ccc([N+](=O)[O-])cc23)-c2ccccc2N1,1,1,13*,-1,11*,-2
Cc1ccc(C(=O)Cn2cncn2)cc1,-4,0,10*,2,-2,0
COc1ccc(S(=O)(=O)NCCc2ccccn2)cc1,-9,1,-3,-1,x,x
CCOC(=O)C1CN(S(C)(=O)=O)c2cc(CC(=O)OC)ccc2O1 (centres undefined),-2,0,8.2*,2,-1,1
Cc1ccc(/C=c2/sc3n(c2=O)CCCN=3)o1,-10,0,8.7*,4,6,4
O=C(CN1C(=O)NC2(CCCC2)C1=O)Nc1ccccc1N1CCCC1,-8,0,-1,1,x,x
C=CCNC(=O)COc1ccccc1C#N,-4,0,0,2,x,x
O=C(COC(=O)c1nc(Cl)c(Cl)c(Cl)c1Cl)NCc1ccccc1,26,0,21*,4,53*,1
CCc1ccccc1NC(=O)C1CCCN1S(=O)(=O)c1ccc2c(c1)n(C)c(=O)c(=O)n2C (centres undefined),-5,0,8.0*,-1,-2,0
CC1=C(C(N)=O)C(c2ccc(Cl)cc2)NC(=O)N1 (centres undefined),-9,-1,1,-2,x,x
CN(C)CCCNc1cc(C(C)(C)C)nc2c(-c3ccccc3)cnn12,4,-12,9.3*,3,6,6.7*
C=CCN=Cc1c(C)[nH]n(-c2ccccc2)c1=O,-12,0,8.5*,3,1,6.2*
CC(C)(C(=O)c1ccccc1)/[N+]([O-])=C/c1ccccc1,-7,0,6,0,x,x
Cn1c(SCC(=O)Nc2ccc(S(=O)(=O)Nc3nccs3)cc2)nc2sc3c(c2c1=O)CCCC3,x,-1,11*,x,3,1
COc1ccc(C(=O)Nc2ccccc2C(N)=O)cc1,-6,0,4,4,x,x
SMILES,FAS TE block,proKLK7 act,SMARCA2 act,FXN GAA850 act,SMARCA2 conf,GAL4-VP16 Luc
CCN1C(=O)/C(=C2/C(=O)N3c4c(cc(OC(C)=O)cc42)C(C)=CC3(C)C)SC1=S,7,0,10*,1,1,0
CCCC(=O)NC(=S)Nc1cccc(Cl)c1N1CCCCC1,33,0,1,3,x,x
O=c1cc(-c2ccc3c(c2)OCO3)oc2ccccc12,-3,6,18*,5,6,7.3*
O=[N+]([O-])c1nn(-c2ccccc2)n(O)c1=NCCc1ccccc1,-3,0,11*,4,6,3
O=S(=O)(Nc1nc2ccccc2nc1N1CCc2ccccc2C1)c1ccc(Cl)cc1,20,-4,9.0*,5,-2,4
Cc1cc(=O)n2[nH]c(SCc3ccc(Cl)cc3)nc2n1,-5,-1,-4,1,x,x
CC(=O)NCCCC(=O)NC(CCC(=O)OCc1ccccc1)C(=O)OCc1ccccc1 (centres undefined),-3,0,8.0*,-2,-3,1

# Assay outcomes deposited in PubChem BioAssay by several laboratories.
